# Experimental data reported in the supplement of paper PMC12350171.
# Where a name gives a salt, the structure may show the parent alone.
# System: Haemophilus parainfluenzae
# Assay: growth AUC normalised to DMSO control (fraction of control); higher = less growth inhibition, active = hit call of the paper
# Settings: 20 µM;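 active = AUC significantly below DMSO controls by Student t-fit with adjusted P under 0.01; inactive = not significantly reduced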
# Procedure, shortened: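 Hemin and NAD were added to the medium for Haemophilus parainfluenzae. All pathogens, after two anaerobic passages, were inoculated at a starting OD578 of 0.01 into pre-reduced mGAM plates with 20 μM compound and 1% DMSO under breathable seals, and OD578 was read hourly for 24 h in three biological replicates. AUC of each growth curve was obtained with the trapezoidal rule up to the exponential-to-stationary transition and normalised to DMSO controls from the same plate.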
row,Compound,growth AUC normalised to DMSO control
1,Clc1ccc(Nc2nnc(Cc3ccncc3)c3ccccc23)cc1 [Vatalanib],1.04 (inactive)
2,COC(=O)Nc1nc2cc(C(=O)c3ccc(F)cc3)ccc2[nH]1 [Flubendazol],1.02 (inactive)
3,C[C@@H]1C[C@H]2[C@@H]3C[C@H](F)C4=CC(=O)C=C[C@]4(C)[C@@]3(Cl)[C@@H](O)C[C@]2(C)[C@H]1C(=O)COC(=O)C(C)(C)C [Clocortolone pivalate],1.73 (inactive)
4,CC[C@H](C)C(=O)O[C@H]1C[C@@H](C)C=C2C=C[C@H](C)[C@H](CC[C@@H]3C[C@@H](O)CC(=O)O3)[C@H]21 [Lovastatin],0.984 (inactive)
5,Cc1ncc(C[n+]2csc(CCO)c2C)c(N)n1 [Thiamine hydrochloride],0.964 (inactive)
6,CCn1cc(C(=O)O)c(=O)c2cc(F)c(N3CCN(C)CC3)cc21 [Pefloxacin],0.0557 (active)
7,CC1(C)O[C@@H]2C[C@H]3[C@@H]4C[C@H](F)C5=CC(=O)C=C[C@]5(C)[C@@]4(F)[C@@H](O)C[C@]3(C)[C@]2(C(=O)CO)O1 [Fluocinolone acetonide],0.995 (inactive)
8,Cn1cnc2c1c(=O)[nH]c(=O)n2C [Theobromine],1.06 (inactive)
9,CO/N=C(\C(=O)N[C@@H]1C(=O)N2C(C(=O)O)=C(COC(C)=O)CS[C@H]12)c1csc(N)n1 [Cefotaxime sodium salt],0.0499 (active)
10,OCCN1C[C@H](O)[C@@H](O)[C@H](O)[C@H]1CO [Miglitol],0.925 (inactive)
11,CCc1nc(N)nc(N)c1-c1ccc(Cl)cc1 [Pyrimethamine],0.201 (active)
12,CCN(CC)Cc1cc(Nc2ccnc3cc(Cl)ccc23)ccc1O [Amodiaquine dihydrochloride dihydrate],0.992 (inactive)
13,C=C[C@H]1CN2CC[C@H]1C[C@@H]2[C@@H](O)c1ccnc2ccc(OC)cc12 [Quinidine hydrochloride monohydrate],1.01 (inactive)
14,CCN(CC)CCOC(=O)C(Cc1cccc2ccccc12)CC1CCCO1 (centres undefined) [Nafronyl oxalate],1.28 (inactive)
15,CC(C)(C)NC[C@@H](O)COc1cccc2c1CCCC2=O [(+) Levobunolol hydrochloride],0.973 (inactive)
16,CCCCCCCN(CC)CCCC(O)c1ccc(NS(C)(=O)=O)cc1 (centres undefined) [Ibutilide fumarate],0.938 (inactive)
17,CC(=O)[C@H]1CC[C@H]2[C@@H]3C=CC4=CC(=O)CC[C@@]4(C)[C@@H]3CC[C@]12C [Dydrogesterone],1.02 (inactive)
18,CC(=O)[C@@]1(O)CC[C@H]2[C@@H]3C[C@H](C)C4=CC(=O)C=C[C@]4(C)[C@@]3(F)[C@@H](O)C[C@@]21C [Fluorometholone],1 (inactive)
19,OCCN(CCO)c1nc(N2CCCCC2)c2nc(N(CCO)CCO)nc(N3CCCCC3)c2n1 [Dipyridamole],0.993 (inactive)
20,CNCCCN1c2ccccc2CCc2ccccc21 [Desipramine hydrochloride],0.979 (inactive)
21,CC(NCCC(c1ccccc1)c1ccccc1)c1ccccc1 (centres undefined) [Fendiline hydrochloride],0.986 (inactive)
22,CC(C)[N+](C)(CCOC(=O)C1c2ccccc2Oc2ccccc21)C(C)C [Propantheline bromide],0.988 (inactive)
23,Clc1ccc(C(Cn2ccnc2)OCc2c(Cl)cccc2Cl)c(Cl)c1 (centres undefined) [Isoconazole],0.972 (inactive)
24,CC(=O)Nc1ccc(OCC(O)CNC(C)C)cc1 (centres undefined) [Practolol],1.01 (inactive)
25,Cn1nnc2c(C(N)=O)ncn2c1=O [Temozolomide],0.975 (inactive)
26,c1ccc2c(CC3=NCCN3)cccc2c1 [Naphazoline hydrochloride],1.01 (inactive)
27,Cc1c(Cl)cccc1Nc1ncccc1C(=O)O [Clonixin lysinate],1.06 (inactive)
28,CC(=O)O[C@]1(C(C)=O)CC[C@H]2[C@@H]3C=C(Cl)C4=CC(=O)[C@@H]5C[C@@H]5[C@]4(C)[C@H]3CC[C@@]21C [Cyproterone acetate],1.01 (inactive)
29,CN(C)c1ccc(O)c2c1C[C@H]1C[C@H]3[C@H](N(C)C)C(=O)C(C(N)=O)=C(O)[C@@]3(O)C(=O)C1=C2O [Minocycline hydrochloride],0.0348 (active)
